# Laboratory results from PubChem BioAssay (Tox21).
# “And” between values parts separate entries of the source, which are not always exact repeats. Equal entries are not always repeated. Results filed as inconclusive are left out. Entries that show only a call come without a potency. Some structures have more than one record in an assay (separate samples or runs), and their calls can disagree. The source made the active and inactive calls. Unless noted, the call rests on the fitted dose curve.
# What was measured:
# [1] = qHTS assay to identify small molecule agonists of the sonic hedgehog signaling (Shh) pathway (AID 1259368);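 further: NIH/3T3-derived 3T3Gli1-Luc cells carrying a stable Gli1-driven firefly luciferase reporter; series mostly up to about 92 µM; nearly all actives have a fitted effect of over 15% in size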
# Method in brief: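 Read-out: firefly luciferase luminescence from a Gli1 response element reporter stably integrated in NIH/3T3-derived 3T3Gli1-Luc cells, measured 30 min at room temperature after reagent addition. Compound exposure lasted 24 hr at 37 C, 5% CO2.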
# [2] = qHTS assay to identify small molecule antagonists of the sonic hedgehog signaling (Shh) pathway (AID 1259369); further: nearly all actives have a fitted effect of over 45% in size; further: potency means the concentration at half of the fitted maximal effect
# Method in brief: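 Luminescence readout: firefly Luc under Gli1 response element in 3T3Gli1-Luc cells (NIH/3T3 clone). Antagonist mode, stimulation by conditioned medium; compound exposure 24hr at 37 C, 5% CO2.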
# [3] = molecular target: Estrogen receptor beta (Homo sapiens) (UniProt Q92731); assay: qHTS assay to identify small molecule agonists of the estrogen receptor beta (ER-beta) signaling pathway (AID 1259377; active means well fitted activation curve with a large enough effect in the signal ratio in the repeat runs, not every such curve was filed as active; the % refers to the signal ratio)
# Method in brief: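 Screening used GripTite ER-beta-UAS-bla cells held in 2% charcoal-stripped FBS medium. After overnight (16 hr) compound incubation at 37C, beta-lactamase activity was detected with a FRET substrate by fluorescence.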
# [4] = molecular target: Estrogen receptor beta (Homo sapiens) (UniProt Q92731); assay: qHTS assay to identify small molecule antagonists of the estrogen receptor beta (ER-beta) signaling pathway (AID 1259378; active means well fitted inhibition curve with a large enough effect in the signal ratio in the repeat runs, not every such curve was filed as active; the % refers to the signal ratio; further: potency means the concentration at half of the fitted maximal effect)
# Method in brief: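 ER-beta-UAS-bla HEK293T cells in 2% charcoal-stripped FBS medium treated with compound plus 1nM final 17-beta-estradiol for 16 hr at 37C. Beta-lactamase reporter read by FRET substrate fluorescence after 2 hours at room temperature.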
# [5] = qHTS assay to identify small molecule agonists of the androgen receptor (AR) signaling pathway in the presence of an antagonist - cell viability counter screen (AID 1259379; active means well fitted curve in the direction sought with a large enough effect in the repeat runs; an effect the other way counts as inactive or inconclusive; further: nearly all actives have a fitted effect of over 25% in size; further: potency means the concentration at half of the fitted maximal effect)
# Method in brief: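 Viability counter screen: CellTiter-Fluor fluorescence, measured in the same wells as the luciferase read-out. MDA-kb2 cells, 3,000/well, with nilutamide at 3.0uM final and compounds at 15 concentrations, 16 hr at 37C, 0% CO2.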
# [6] = qHTS assay to identify small molecule agonists of the estrogen receptor beta (ER-beta) signaling pathway - cell viability counter screen (AID 1259380; active means well fitted curve in the direction sought with a large enough effect in the repeat runs; an effect the other way counts as inactive or inconclusive; further: nearly all actives have a fitted effect of over 30% in size)
# Method in brief: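 Luminescence read-out (CellTiter-Glo, 30 min, room temp) taken in the same wells as the beta-lactamase reporter assay; ER-beta-UAS-bla HEK293T cells exposed to DMSO-dissolved compounds for 16 hr at 37C in 2% charcoal-stripped FBS medium.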
# [7] = molecular target: Estrogen receptor (Homo sapiens) (UniProt P03372); assay: qHTS assay to identify small molecule agonists of the estrogen receptor alpha (ER-alpha) signaling pathway in the presence of an antagonist (AID 1259383); further: nearly all actives have a fitted effect of over 15% in size; further: potency means the concentration at half of the fitted maximal effect; on activation: top concentration of the series differs between compounds
# Method in brief: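 Luciferase luminescence (ONE-Glo, 30min at room temperature) measured in VM7Luc4E2 cells after 22hr compound exposure at 15 concentrations, with 10.0nM ICI-182,780 final present; cells express endogenous ER-alpha and carry four EREs upstream of luciferase.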
# [8] = qHTS assay to identify small molecule agonists or antagonists of the thyroid stimulating hormone receptor (TSHR) signaling pathway - wild type cell line counter screen (AID 1259384)
# Method in brief: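 Wild-type Hek293 cells, 800/well, 18 h at 37C, then compound with Ro20-1724 for 30 min RT. cAMP by HTRF (cAMP-d2/anti-cAMP cryptate), 1 h RT, fluorescence read. 15 concentrations, triplicates.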
# [9] = molecular target: Thyrotropin receptor (Homo sapiens) (UniProt P16473); assay: qHTS assay to identify small molecule antagonists of the thyroid stimulating hormone receptor (TSHR) signaling pathway (AID 1259385); further: nearly all actives have a fitted effect of over 20% in size
# Method in brief: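 TSHR-HEK293 cells (800/well) plated 18 h, then compounds with Ro20-1724 and TSH at 1.5 ng/mL final, 30 min at room temperature. cAMP quantified by HTRF (cAMP-d2/anti-cAMP-cryptate, 1 h); 15 concentrations in triplicate.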
# [10] = qHTS assay to identify small molecule agonists of the estrogen receptor alpha (ER-alpha) signaling pathway in the presence of an antagonist - cell viability counter screen (AID 1259386; active means well fitted curve in the direction sought with a large enough effect in the repeat runs; an effect the other way counts as inactive or inconclusive;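 further: cells exposed to compounds for 22 h at 37 °C before the viability read; nearly all actives have a fitted effect of over 30% in size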; further: potency means the concentration at half of the fitted maximal effect)
# Method in brief: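 Read-out: CellTiter-Fluor fluorescence after 1hr reagent incubation, measured in the same wells as the luciferase readout. VM7Luc4E2 cells were exposed to 15 compound concentrations with 10.0nM ICI-182,780 for 22hr at 37C.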
# [11] = molecular target: Progesterone receptor (Homo sapiens) (UniProt P06401); assay: qHTS assay to identify small molecule agonists of the progesterone receptor (PR) signaling pathway (AID 1346784); further: nearly all actives have a fitted effect of over 30% in size
# Method in brief: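 Seed PR-UAS-bla HEK 293T cells (2% charcoal-stripped FBS), incubate 6 hr at 37C; add compounds in DMSO, 16 hr at 37C; add LiveBLAzer B/G substrate, 2 hr RT; read fluorescence intensity.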
# [12] = molecular target: Progesterone receptor (Homo sapiens) (UniProt P06401); assay: qHTS assay to identify small molecule antagonists of the progesterone receptor (PR) signaling pathway (AID 1346795; active means well fitted inhibition curve with a large enough effect in the signal ratio in the repeat runs, not every such curve was filed as active; the % refers to the signal ratio)
# Method in brief: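 Screening used a GripTite HEK293T line with PR-responsive UAS-beta-lactamase. Cells were challenged with compound in the presence of 1 nM R5020 final for 16 hr at 37C; B/G FRET substrate, 2 hr room temperature, fluorescence.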
# [13] = qHTS assay to identify small molecule antagonists of the progesterone receptor (PR) signaling pathway - cell viability counter screen (AID 1346798; active means well fitted curve in the direction sought with a large enough effect in the repeat runs; an effect the other way counts as inactive or inconclusive; further: series mostly up to about 92 µM; nearly all actives have a fitted effect of over 50% in size)
# Method in brief: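 Measures cytotoxicity in parallel with the PR antagonist reporter read: HEK293T PR-UAS-bla cells get compound and R5020 for 16 hr, and remaining viable cells are quantified by CellTiter-Glo luminescence.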
# [14] = qHTS assay to identify small molecule agonists of the progesterone receptor (PR) signaling pathway - cell viability counter screen (AID 1346799); further: nearly all actives have a fitted effect of over 45% in size; further: potency means the concentration at half of the fitted maximal effect
# Method in brief: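 Using the same plates as the PR reporter screen, HEK293T PR-UAS-bla cells received compounds for 16 hr at 37C and were then lysed with CellTiter-Glo; luminescence was read 30 min later at room temperature.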
# [15] = qHTS assay to identify small molecule antagonists of the TGF-beta/Smad signaling pathway - cell viability counter screen (AID 1346824; active means well fitted curve in the direction sought with a large enough effect in the repeat runs; an effect the other way counts as inactive or inconclusive; further: nearly all actives have a fitted effect of over 50% in size)
# Method in brief: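 SBE-bla HEK 293T cells, incubated overnight, then compound plus 0.25 ng/mL TGF-beta1 (stock added) for 5 hr at 37 C. Viability was read in the same wells by CellTiter-Glo luminescence after 30 min at room temperature.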
# [16] = qHTS assay to identify small molecule agonists of the TGF-beta/Smad signaling pathway - cell viability counter screen (AID 1346829; active means well fitted curve in the direction sought with a large enough effect in the repeat runs; an effect the other way counts as inactive or inconclusive; further: top concentration of the series differs between compounds; nearly all actives have a fitted effect of over 45% in size)
# Method in brief: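 HEK 293T SBE-bla line, 5 hr compound exposure at 37 C, multiplexed CellTiter-Glo viability read by luminescence.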
# [17] = qHTS assay to identify small molecule agonists of the TGF-beta/Smad signaling pathway (AID 1346859; active means well fitted activation curve with a large enough effect in the signal ratio in the repeat runs, not every such curve was filed as active; the % refers to the signal ratio; further: series mostly up to about 77 µM)
# Method in brief: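 Beta-lactamase reporter activity downstream of Smad binding elements was measured in stably transfected HEK 293T cells; compounds were incubated for 5 hr, substrate for 2 hr at room temperature.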
# [18] = molecular target: Thyrotropin-releasing hormone receptor (Homo sapiens) (UniProt P34981); assay: qHTS assay to identify small molecule antagonists of the thyrotropin-releasing hormone receptor (TRHR) signaling pathway (AID 1346877; active means well fitted inhibition curve with a large enough effect in the repeat runs, not every such curve was filed as active; further: series mostly up to about 51 µM)
# Method in brief: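 HEK293/TRHR cells, 18 h, 37 °C; Ca2+ dye 2 h; cpd 5 min RT; TRH 1 nM final; fluorescence read 3 min, 1 s intervals; 15 concs, triplicate.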
# [19] = qHTS assay to identify small molecule antagonists of the estrogen receptor beta (ER-beta) signaling pathway - cell viability counter screen (AID 1259382; active means well fitted curve in the direction sought with a large enough effect in the repeat runs; an effect the other way counts as inactive or inconclusive; further: series mostly up to about 92 µM; nearly all actives have a fitted effect of over 55% in size)
# Method in brief: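 Luminescent ATP read-out (CellTiter-Glo, 30 min, RT) taken in the same wells as the bla reporter assay. HEK293T ER-beta-UAS-bla cells in 2% charcoal-stripped FBS were exposed to compounds with 1nM E2 for 16 hr at 37C.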
# [20] = molecular target: Androgen receptor (Homo sapiens) (UniProt P10275); assay: qHTS assay to identify small molecule agonists of the androgen receptor (AR) signaling pathway in the presence of an antagonist (AID 1259381); further: nearly all actives have a fitted effect of over 15% in size; further: potency means the concentration at half of the fitted maximal effect
# Method in brief: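 Luciferase read-out (ONE-Glo, 30min room temperature) in MDA-kb2 MMTV-reporter cells; agonist mode run in presence of AR antagonist nilutamide, 3.0uM final. Compounds tested as 15-point series, 16hr exposure at 37C, 0% CO2.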
# Sequence of Progesterone receptor (Homo sapiens) (P06401 whole entry, looked up): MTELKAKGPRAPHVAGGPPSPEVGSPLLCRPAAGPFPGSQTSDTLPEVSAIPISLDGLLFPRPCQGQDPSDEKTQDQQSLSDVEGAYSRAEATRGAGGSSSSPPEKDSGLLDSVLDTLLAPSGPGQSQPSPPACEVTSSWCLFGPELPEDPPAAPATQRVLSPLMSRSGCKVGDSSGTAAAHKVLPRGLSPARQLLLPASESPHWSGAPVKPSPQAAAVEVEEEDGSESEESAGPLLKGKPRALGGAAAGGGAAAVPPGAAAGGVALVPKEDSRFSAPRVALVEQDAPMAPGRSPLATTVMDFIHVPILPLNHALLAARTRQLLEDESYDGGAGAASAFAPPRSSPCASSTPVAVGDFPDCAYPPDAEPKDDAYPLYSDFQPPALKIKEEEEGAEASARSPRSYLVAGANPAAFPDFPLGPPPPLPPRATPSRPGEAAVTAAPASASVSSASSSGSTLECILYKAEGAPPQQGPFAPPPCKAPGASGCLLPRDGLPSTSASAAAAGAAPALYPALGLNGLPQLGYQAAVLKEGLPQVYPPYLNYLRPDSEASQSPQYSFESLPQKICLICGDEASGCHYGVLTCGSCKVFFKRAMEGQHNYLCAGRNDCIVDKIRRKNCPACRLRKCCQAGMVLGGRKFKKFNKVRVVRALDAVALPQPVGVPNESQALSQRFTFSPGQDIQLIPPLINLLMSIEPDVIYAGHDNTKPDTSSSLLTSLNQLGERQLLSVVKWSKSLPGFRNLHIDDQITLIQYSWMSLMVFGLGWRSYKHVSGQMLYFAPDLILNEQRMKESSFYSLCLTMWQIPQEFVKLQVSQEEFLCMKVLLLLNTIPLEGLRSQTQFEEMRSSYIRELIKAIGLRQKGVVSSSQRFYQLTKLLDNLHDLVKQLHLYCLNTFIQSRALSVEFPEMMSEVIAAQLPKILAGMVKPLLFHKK
# Sequence of Thyrotropin receptor (Homo sapiens) (P16473 whole entry, looked up): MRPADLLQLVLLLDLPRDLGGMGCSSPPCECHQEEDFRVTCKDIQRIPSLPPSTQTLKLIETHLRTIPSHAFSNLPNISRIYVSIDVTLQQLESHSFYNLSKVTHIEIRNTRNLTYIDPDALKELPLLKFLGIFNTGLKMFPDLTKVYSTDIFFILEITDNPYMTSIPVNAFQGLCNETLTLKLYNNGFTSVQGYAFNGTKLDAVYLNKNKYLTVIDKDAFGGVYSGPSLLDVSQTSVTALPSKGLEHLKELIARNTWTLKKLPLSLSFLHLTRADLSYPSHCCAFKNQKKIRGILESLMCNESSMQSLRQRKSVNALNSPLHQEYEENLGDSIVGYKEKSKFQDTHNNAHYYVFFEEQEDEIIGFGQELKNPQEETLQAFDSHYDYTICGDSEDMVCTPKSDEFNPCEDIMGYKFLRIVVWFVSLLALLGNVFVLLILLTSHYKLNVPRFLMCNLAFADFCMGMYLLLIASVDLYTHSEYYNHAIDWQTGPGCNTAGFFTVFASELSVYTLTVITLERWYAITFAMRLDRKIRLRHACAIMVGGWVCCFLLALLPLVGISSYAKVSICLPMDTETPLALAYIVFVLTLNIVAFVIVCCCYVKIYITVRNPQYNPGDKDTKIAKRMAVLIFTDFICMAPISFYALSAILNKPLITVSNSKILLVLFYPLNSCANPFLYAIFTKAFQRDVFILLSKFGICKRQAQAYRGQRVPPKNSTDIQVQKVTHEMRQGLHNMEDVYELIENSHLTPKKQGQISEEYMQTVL
# Sequence of Thyrotropin-releasing hormone receptor (Homo sapiens) (P34981 whole entry, looked up): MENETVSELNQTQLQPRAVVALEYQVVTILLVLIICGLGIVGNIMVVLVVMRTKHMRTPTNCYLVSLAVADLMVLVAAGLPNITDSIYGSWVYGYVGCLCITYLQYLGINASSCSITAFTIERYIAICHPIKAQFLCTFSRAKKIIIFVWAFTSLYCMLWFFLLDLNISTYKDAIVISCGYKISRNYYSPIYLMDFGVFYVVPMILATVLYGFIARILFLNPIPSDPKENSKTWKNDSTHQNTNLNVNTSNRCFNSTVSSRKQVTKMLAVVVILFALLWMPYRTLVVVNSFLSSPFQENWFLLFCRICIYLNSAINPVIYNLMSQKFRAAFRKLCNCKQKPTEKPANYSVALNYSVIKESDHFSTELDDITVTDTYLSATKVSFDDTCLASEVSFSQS
# Sequence of Androgen receptor (Homo sapiens) (P10275 whole entry, looked up): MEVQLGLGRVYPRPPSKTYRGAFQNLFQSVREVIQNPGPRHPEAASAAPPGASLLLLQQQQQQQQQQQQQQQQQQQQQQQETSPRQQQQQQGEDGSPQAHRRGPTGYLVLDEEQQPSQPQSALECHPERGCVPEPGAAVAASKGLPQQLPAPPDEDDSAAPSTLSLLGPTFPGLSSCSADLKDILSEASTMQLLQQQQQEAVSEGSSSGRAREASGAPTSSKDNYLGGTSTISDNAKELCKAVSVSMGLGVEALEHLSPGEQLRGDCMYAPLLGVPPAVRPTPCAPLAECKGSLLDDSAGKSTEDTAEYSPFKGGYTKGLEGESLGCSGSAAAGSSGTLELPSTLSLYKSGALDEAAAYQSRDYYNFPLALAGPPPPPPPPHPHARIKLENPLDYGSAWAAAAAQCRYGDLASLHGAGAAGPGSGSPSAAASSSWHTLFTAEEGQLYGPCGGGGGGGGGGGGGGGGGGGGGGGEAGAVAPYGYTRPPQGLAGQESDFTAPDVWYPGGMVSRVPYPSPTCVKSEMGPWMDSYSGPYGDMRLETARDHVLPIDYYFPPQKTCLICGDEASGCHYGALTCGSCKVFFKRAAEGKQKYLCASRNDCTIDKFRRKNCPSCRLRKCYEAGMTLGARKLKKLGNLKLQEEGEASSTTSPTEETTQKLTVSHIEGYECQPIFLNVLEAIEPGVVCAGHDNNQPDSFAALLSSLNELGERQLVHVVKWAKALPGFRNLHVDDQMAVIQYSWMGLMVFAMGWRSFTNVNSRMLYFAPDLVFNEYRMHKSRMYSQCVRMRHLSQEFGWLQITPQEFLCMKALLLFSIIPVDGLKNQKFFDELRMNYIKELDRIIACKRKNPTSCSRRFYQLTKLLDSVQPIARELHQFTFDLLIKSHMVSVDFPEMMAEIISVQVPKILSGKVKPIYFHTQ
# Sequence of Estrogen receptor beta (Homo sapiens) (Q92731 whole entry, looked up): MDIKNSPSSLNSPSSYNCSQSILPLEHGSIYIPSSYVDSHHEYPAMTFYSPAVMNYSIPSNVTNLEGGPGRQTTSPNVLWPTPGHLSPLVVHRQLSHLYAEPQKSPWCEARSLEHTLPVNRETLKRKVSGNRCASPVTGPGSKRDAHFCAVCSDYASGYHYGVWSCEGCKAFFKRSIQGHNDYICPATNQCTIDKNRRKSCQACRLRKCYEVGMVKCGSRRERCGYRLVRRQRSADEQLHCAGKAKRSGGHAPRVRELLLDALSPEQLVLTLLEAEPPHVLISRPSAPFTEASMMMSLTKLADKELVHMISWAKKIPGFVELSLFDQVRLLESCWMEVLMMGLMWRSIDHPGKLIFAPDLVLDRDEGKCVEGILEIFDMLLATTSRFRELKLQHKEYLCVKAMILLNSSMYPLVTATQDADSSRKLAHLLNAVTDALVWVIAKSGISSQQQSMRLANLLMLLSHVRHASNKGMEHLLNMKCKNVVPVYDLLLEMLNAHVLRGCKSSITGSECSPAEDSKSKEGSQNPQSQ
# Sequence of Estrogen receptor (Homo sapiens) (P03372 whole entry, looked up): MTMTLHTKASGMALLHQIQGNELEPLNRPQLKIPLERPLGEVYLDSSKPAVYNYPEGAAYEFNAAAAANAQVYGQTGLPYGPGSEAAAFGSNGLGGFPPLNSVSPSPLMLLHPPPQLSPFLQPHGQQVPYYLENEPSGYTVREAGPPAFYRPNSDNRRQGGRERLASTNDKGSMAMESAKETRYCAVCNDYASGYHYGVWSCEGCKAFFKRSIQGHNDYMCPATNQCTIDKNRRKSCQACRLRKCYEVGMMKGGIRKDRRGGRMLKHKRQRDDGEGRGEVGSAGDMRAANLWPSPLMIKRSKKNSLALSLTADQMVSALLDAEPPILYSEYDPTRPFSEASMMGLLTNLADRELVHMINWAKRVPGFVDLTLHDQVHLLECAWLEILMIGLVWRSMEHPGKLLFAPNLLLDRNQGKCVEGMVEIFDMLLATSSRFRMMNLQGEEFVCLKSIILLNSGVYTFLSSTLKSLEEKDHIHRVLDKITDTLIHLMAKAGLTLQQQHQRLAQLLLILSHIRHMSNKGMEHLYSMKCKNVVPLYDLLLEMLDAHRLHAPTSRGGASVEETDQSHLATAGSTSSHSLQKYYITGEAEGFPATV
SMILES,outcome [1],Potency [2],outcome [3],Potency [4],Potency [5],Potency [6],Potency [7],outcome [8],outcome [9],Potency [10],Potency [11],outcome [12],Potency [13],Potency [14],outcome [15],Potency [16],outcome [17],outcome [18],Potency [19],Potency [20]
CC1(C)[C@@H]2CC[C@@]1(C)C(=O)C2,inactive,inactive,inactive,inactive,inactive,inactive,inactive,inactive,inactive,inactive,inactive,inactive,inactive,inactive,inactive,inactive,inactive,inactive,,
OC(Cn1cncn1)(Cn1cncn1)c1ccc(F)cc1F,inactive,inactive,inactive,inactive,inactive,inactive,inactive,inactive,inactive,inactive,inactive,inactive,inactive,inactive,inactive,inactive,inactive,,,
O=C(O)CCCCCCCC(=O)O,inactive,inactive,inactive,inactive,inactive,inactive,,inactive,inactive,inactive,inactive,inactive,inactive,inactive,inactive,inactive,inactive,inactive,inactive,
O=C(O)c1cccc([N+](=O)[O-])c1,inactive,inactive,inactive,inactive,inactive,inactive,,,,inactive,inactive,inactive,inactive,inactive,inactive,inactive,inactive,inactive,inactive,
Cn1cc[nH]c1=S,inactive,inactive,inactive,43.2 µM (active) and inactive,inactive,inactive,inactive,inactive,inactive,inactive,inactive,inactive,,43.2 µM (active) and inactive,inactive,inactive,inactive,,inactive,
O=C(O)c1cccnc1,inactive,inactive,inactive,inactive,inactive,inactive,,inactive,inactive,inactive,inactive,inactive,inactive,inactive,inactive,inactive,inactive,inactive,,
O=C(O)c1cc(N=Nc2ccc(S(=O)(=O)Nc3ccccn3)cc2)ccc1O,inactive,inactive,inactive,inactive,30.7 µM (active) and 30.6 µM (active),inactive,,inactive,inactive,61.3 µM (active) and 30.6 µM (active) and 29.8 µM (active),inactive,inactive,inactive,inactive,inactive,inactive,inactive,,,
CC(O)CN(CCN(CC(C)O)CC(C)O)CC(C)O (stereo not drawn),inactive,inactive,inactive,inactive,inactive,inactive,,inactive,inactive,inactive,inactive,inactive,inactive,inactive,inactive,inactive,inactive,inactive,,
CCCCC(CC)COC(=O)/C=C/c1ccc(OC)cc1 (stereo not drawn),inactive,inactive,,,inactive,inactive,inactive,inactive,inactive,inactive,inactive,,inactive,inactive,inactive,inactive,inactive,inactive,,inactive
Cc1cn([C@H]2C[C@H](N=[N+]=[N-])[C@@H](CO)O2)c(=O)[nH]c1=O,inactive,17.7 µM (active) and inactive,,,inactive,inactive,inactive,,,inactive,inactive,inactive,inactive,inactive,inactive,inactive,inactive,,,
CC(=O)OCC(COC(C)=O)OC(C)=O,inactive,inactive,inactive,inactive,inactive,inactive,,inactive,inactive,inactive,inactive,inactive,inactive,inactive,inactive,inactive,inactive,inactive,,
Oc1ccc(/C=C/c2cc(O)cc(O)c2)cc1,inactive,9.78 µM (active) and 17.2 µM (active),,,inactive,inactive,4.37 µM (active) and 8.63 µM (active) and 13.3 µM (active),inactive,inactive,inactive,,,inactive,inactive,inactive,inactive,inactive,inactive,inactive,1950 nM (active)
NS(=O)(=O)c1cc(C(=O)O)c(NCc2ccco2)cc1Cl,inactive,inactive,,,inactive,inactive,inactive,inactive,inactive,inactive,inactive,inactive,inactive,inactive,inactive,inactive,inactive,inactive,inactive,
CCCC(CCC)C(=O)O,inactive,inactive,,,inactive,inactive,inactive,inactive,inactive,inactive,inactive,inactive,inactive,inactive,inactive,inactive,inactive,inactive,,
CCOc1ccc(NC(=O)CC(C)O)cc1 (stereo not drawn),inactive,inactive,,,inactive,inactive,,inactive,inactive,inactive,inactive,inactive,inactive,inactive,inactive,inactive,inactive,inactive,,
O=C(c1ccccc1)C(O)c1ccccc1 (stereo not drawn),inactive,inactive,inactive,inactive,inactive,inactive,,inactive,inactive,inactive,inactive,inactive,inactive,inactive,inactive,inactive,inactive,inactive,,
